# Source: PubChem (University of Kansas High Throughput Screening Laboratory)
# Pf apPOL inh – Pf-apPOL DNA polymerase inhibition. AID 1794808. 210,000 compounds, 0.25% hits. inhibition, % at 10 µM. Recombinant Pf-apPOL, molecular beacon fluorescence, 1.5 h
# mHTT-CaM PPI inh – inhibitors of human mutant huntingtin-calmodulin interaction; P42858; AlphaScreen His-mHTT/GST-CaM binding, luminescence; inhibition, % at 15 µM; 190,000 compounds, 3.6% hits; AID 1671202;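 note: 0% = both proteins with DMSO and 100% = one protein alone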
# * marks the source's active call; other numbers are inactive results; . = not tested or not shown. Many of the other results were omitted from the sample, so hits are more common in it than they were. Cut-off read from the data, not from the text of the source: active = inhibition above about 50%; inactive = the rest.
SMILES,Pf apPOL inh,mHTT-CaM PPI inh
COc1ccc(C2=NN(C(=O)CN3CCC(C)CC3)C(c3ccccc3C)C2)cc1 (stereo not drawn),-2.1,32.4
CC1=NOC(=O)/C1=C/c1ccc(N2CCOCC2)cc1,5.1,16.0
Cc1ccc(NC(=O)c2nc(C)n(C3CCN(S(C)(=O)=O)CC3)c2C)cc1,-4.5,14.7
O=C1CCCC(O)=C1C(C#Cc1ccccc1)C1=C(O)CCCC1=O,-2.3,87.0*
CCc1ccc(NC(=O)NCCC2CCN(S(=O)(=O)c3ccc(F)cc3)CC2)cc1,-3.7,23.4
CN1CCN(S(=O)(=O)c2ccc(F)cc2)CC1c1ccccc1 (stereo not drawn),1.4,-1.9
COc1ccc(C=Nc2cccc(N=Cc3ccc(OC)c(OC)c3)c2)cc1OC,-3.8,74.0*
CCC(C)NC(=O)c1cnn2c(C)c(Cc3cccc(Cl)c3)c(C)nc12 (stereo not drawn),-5.8,82.0*
COc1ccc(C=C2Oc3cc(C)c(CN4CCOCC4)c(O)c3C2=O)cc1,3.5,0.7
O=[N+]([O-])c1cccc(S(=O)(=O)N2CC3C4C=CC(C4)C3C2)c1 (stereo not drawn),-2.4,12.0
Cn1ccc2c(-c3cccnc3)cc3c(c21)C1CCC3C1 (stereo not drawn),-7.8,31.5
N#CC1=C(N)Oc2cc(N)ccc2C1c1ccc(Cl)cc1 (stereo not drawn),-2.6,15.6
O=S(=O)(Nc1nccs1)c1ccc(NS(=O)(=O)c2cc(Cl)ccc2Cl)cc1,-47.0,2.6
OC(CCN1CCCCC1)c1ccc(-c2ccccc2)cc1 (stereo not drawn),-4.2,.
O=C1N=C(N2CCOCC2)S/C1=C\c1cccs1,5.6,-5.0
CC(C)OCCCNC(=O)C1(C)CCC(=O)N1Cc1cccc(F)c1 (stereo not drawn),3.9,-2.9
O=C(CSc1ncn[nH]1)n1c2c(c3ccccc31)CCCC2,5.0,57.0*
Cc1ccc(S(=O)(=O)N2CCCC2C(=O)NCCc2csc(C)n2)cc1 (stereo not drawn),-4.9,3.0
CCC(=O)N1c2ccccc2NC2=C(C(=O)CC(C)(C)C2)C1CC1CC=C(C)C1(C)C (stereo not drawn),-0.7,59.0*
O=C(O)c1cc(S(=O)(=O)NCCC2=CCCCC2)c(Cl)cc1Cl,-2.3,-5.0
COc1ccccc1CNC(=O)Cc1nc2nc(C)c(Cc3cccc(Cl)c3)c(C)n2n1,-11.7,57.0*
CCCCCC1C(O)CC(c2ccccc2)N(C)C1c1ccccc1 (stereo not drawn),10.4,.
COc1cccc(CNC(=O)CSc2nccnc2N2CCSCC2)c1OC,-1.3,-8.1
COc1ccc(NC(=O)c2ccc(-c3ccc(Cl)cc3)o2)cc1OC,-17.5,59.4*
O=C(c1cccs1)N1CCN(C(=O)C2CCCCC2)CC1,-7.7,.
SMILES,Pf apPOL inh,mHTT-CaM PPI inh
CN1CCCN(Cc2ccc(Br)cc2)CC1,74.7*,0.1
Cc1noc(C)c1S(=O)(=O)N1CCC(CC(=O)N2CCN(c3ncccn3)CC2)CC1,-3.1,-0.7
O=C(c1ccc(F)cc1)N1CCC(n2c(-c3ccco3)nc3cccnc32)C1 (stereo not drawn),-2.2,8.9
COc1ccc(C2CC(O)(c3ccccc3)Oc3cc(C)c(Cl)c(C)c32)cc1 (stereo not drawn),-2.7,89.3*
O=C(NC1CC1)C1CCCN1C(=O)c1ccccc1 (stereo not drawn),0.3,-1.1
O=C(O)c1cccc(NC2=CC(=NS(=O)(=O)c3cccs3)c3ccccc3C2=O)c1,22.0,44.0
CCc1ccc(NC(=O)N2CC(CC)Oc3ccccc32)cc1 (stereo not drawn),-3.1,-11.5
COc1cc(C2=N/C(=C\c3ccc4c(c3)OCO4)C(=O)O2)cc(OC)c1OC,1.6,1.0
CCOc1ccc(C2CC(c3cc(OC)c(OC)c(OC)c3)n3ncnc3N2)cc1 (stereo not drawn),-31.7,13.0
CN(C)c1ccc(/C=C2\C(=O)N(c3ccccc3)N=C2c2ccccc2)cc1,-3.6,56.0*
Cc1ccc(C)c(C(=O)Nc2cccn3nc(C(C)C)nc23)c1,0.1,-10.9
COc1ccc(-c2csc(Nc3ccccc3OC)n2)cc1F,10.8,42.7
COc1cc(/C=C(\C#N)c2nc3ccccc3[nH]2)cc2c1OCO2,-3.5,69.4*
Cc1cccc(C(=O)N2CCc3cn(C)c4cccc(c34)C2)c1,-6.9,19.0
Cc1nc(C(F)(F)F)ccc1NC(=O)c1ccc(C(F)(F)F)cc1,-11.9,.
Cc1cc(=O)oc2cc(OCCOc3ccccc3)ccc12,-3.7,-2.8
CCc1cc2c(=O)c(-c3ccc4c(c3)OCCO4)c(C)oc2cc1OCC(=O)OC,54.8*,6.1
O=C(CSc1nnc(-c2ccco2)o1)Nc1cccc([N+](=O)[O-])c1,-3.3,-5.8
CCNC(=O)C1Cc2ccc(OC)cc2N2CCN(Cc3ccc(F)cc3)CC12 (stereo not drawn),-5.2,41.5
O=C(NCc1cccnc1)C1CN(S(=O)(=O)c2cccnc2)CC12CCCCC2 (stereo not drawn),-3.4,-5.5
CCN(CC)C(=O)CSc1nc2n[nH]c(C)c2c(=N)n1-c1ccc(Oc2ccccc2)cc1,-3.2,13.0
COc1ccc(-n2c(C)cc(C(=O)CN3CCOCC3)c2C)cc1,-2.1,-1.8
C=CCc1cc(/C=C2/C(=O)N(c3ccccc3)N=C2C)cc(OCC)c1O,7.6,49.0
Cc1cccc(NC(c2ccccc2)c2ccc3ccc(C)nc3c2O)n1 (stereo not drawn),-1.0,77.0*
CC1=NN(C(=O)c2ccc(Cl)cc2)C(O)(c2ccc(Cl)cc2)C1 (stereo not drawn),2.4,67.0*
SMILES,Pf apPOL inh,mHTT-CaM PPI inh
COc1nc(OC)c(F)c(Oc2ccc(C(C)=O)cc2)c1F,-1.0,5.0
CN(Cc1ccccc1F)c1cc2c(c3c1ccn3C)C1CCC2C1 (stereo not drawn),-0.2,56.4*
CCOc1cc([N+](=O)[O-])cc(C=Nc2ccc3ncccc3c2)c1O,-1.9,32.0
COc1ccc(OC)c(/C=c2\sc3nc(-c4ccccc4)nn3c2=O)c1,0.4,3.0
Cc1nn(CCCC(=O)Nc2cc(Oc3ccc(F)cc3F)cc([N+](=O)[O-])c2)c(C)c1[N+](=O)[O-],-4.9,80.0*
CCn1cc(/C=C2\C(=O)NC(=O)N(c3ccc(Br)cc3)C2=O)c2ccccc21,-4.7,11.0
O=C(CSc1nc2ccccc2o1)Nc1ccccc1[N+](=O)[O-],-2.7,55.3*
CCCC[C@H]1[C@@H]2C[C@H]([C@H]3CCCCN31)[C@H](OC(=O)Nc1ccc(C(F)(F)F)cc1)C2,-7.7,-15.0
O=C1OC(c2ccc(F)cc2)=N/C1=C/c1cc2c(cc1Cl)OCO2,-6.0,12.0
O=C(Nc1nnc2ccccn12)c1cccc(F)c1,-11.0,56.1*
CCCn1cc2c3c(cccc31)CN(C(=O)COc1ccc(F)cc1)CC2,-3.0,54.8*
COc1ccccc1C1=N/C(=C/c2ccc(Cl)cc2Cl)C(=O)O1,-3.5,2.0
CC(C)CC(C(=O)O)N1C(=O)C(=Cc2ccco2)SC1=S (stereo not drawn),16.4,6.2
COCOCCn1cc(CN2CCS(=O)(=O)N(Cc3ccc(-c4ccc(C)cc4)cc3)C(CC(C)C)C2=O)nn1 (stereo not drawn),-9.1,15.5
